Compound activity from PubChem BioAssay.
Rac1 mut GTP – GTP binding modulators of activated mutant Rac1, primary screen, biochemical, bead-based flow cytometry, multiplex, fluorescent GTP. AID 764, 2007. GST-Rac1 activated beads; actives lie on both sides; 100% means binding = to untreated wells. 190,000 compounds, 0.11% hits. percent activity (GTP binding), % at 10 µM;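 active = GTP binding at least 20 percentage points away from the 100% baseline, in either direction, so actives lie on both sides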
Rab2A wt mod – modulators of GTP binding to Rab2A wildtype, primary screen, biochemical, dog, bead-based flow cytometry, multiplex; Ras-related protein Rab-2A (Canis lupus familiaris), P61105; GST-Rab2 wt beads, Bodipy-GTP binding; GTP binding activity, % at 10 µM; 190,000 compounds, 0.19% hits; AID 760, 2007;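 active = GTP binding activity at least 20 points away from 100%, either lowered or raised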;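 note: 0% = beads with excess unlabeled GTP and 100% = no-compound control corrected for plate trend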
Rac1 wt modul – wildtype Rac1 GTP binding modulators, primary screen, biochemical, GST-Rac1 beads, flow cytometry, multiplex; Ras-related C3 botulinum toxin substrate 1 (Homo sapiens), P63000; fluorescent GTP binding; actives lie on both sides; 0 = cold GTP competed, 100 = untreated; GTP binding activity (% of control), % at 10 µM; 190,000 compounds, 0.27% hits;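 active = GTP binding activity at least 20 points away from the 100% control level, either lower or higher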
HRas wt GTP bind – modulators of GTP binding to HRas wildtype, primary screen, biochemical, bead-based flow cytometry, multiplex; GST-Ras wt beads, Bodipy-FL-GTP binding; actives lie on both sides; GTP binding activity, % at 10 µM; GTPase HRas (Homo sapiens), P01112; 190,000 compounds, 0.14% hits; AID 759, 2007;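 active = GTP binding activity at least 20% away from the 100% baseline, either lowered as inhibitor or raised as activator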;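 note: 0% = unlabeled GTP competition control and 100% = no-compound control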
Target sequence (P01112 whole entry, looked up): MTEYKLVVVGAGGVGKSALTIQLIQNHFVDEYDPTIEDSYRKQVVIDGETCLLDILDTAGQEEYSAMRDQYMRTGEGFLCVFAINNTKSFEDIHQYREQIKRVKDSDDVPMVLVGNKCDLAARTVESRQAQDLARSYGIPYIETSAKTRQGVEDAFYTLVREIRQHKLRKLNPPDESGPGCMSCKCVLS
Rab7 wt GTP bind – modulators of GTP binding to Rab7, primary screen, biochemical, wildtype, multiplex bead flow cytometry. Rab7 GTPase wild type (dog), Bodipy-FL-GTP binding. GTP binding activity (percent of control), % at 10 µM. GST-Rab7 beads, fluorescent GTP binding; actives lie on both sides; untreated = 100%, excess cold GTP = 0%. 190,000 compounds, 0.055% hits;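 active = fluorescent GTP binding to Rab7 beads changed by at least 20 points from the 100% baseline, either direction, mostly lower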;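 note: median green fluorescence of bound Bodipy-FL-GTP per Rab7 bead population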
Cdc42 wt – modulators of GTP binding to wildtype Cdc42, primary screen, biochemical, multiplex bead flow cytometry, Bodipy-GTP. Cell division control protein 42 homolog (Homo sapiens), P60953. GST-Cdc42 beads; actives lie on both sides. percent activity (GTP binding), % at 10 µM. 190,000 compounds, 0.2% hits;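 active = percent activity GTP binding at least 20 points away from the 100% baseline, either down as inhibitor or up as activator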;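 note: median bead fluorescence of bound Bodipy-FL-GTP at 100 nM; 0% = excess unlabeled GTP control and 100% = no compound control; below 100% means less GTP binding so inhibitor and above means activator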
Target sequence (P60953 whole entry, looked up): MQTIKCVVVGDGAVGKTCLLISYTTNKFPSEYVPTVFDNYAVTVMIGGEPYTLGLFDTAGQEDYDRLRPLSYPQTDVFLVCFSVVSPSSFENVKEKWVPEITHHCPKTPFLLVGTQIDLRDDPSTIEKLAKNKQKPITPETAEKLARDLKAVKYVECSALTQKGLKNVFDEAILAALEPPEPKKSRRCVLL
Numbers without * were called inactive; [ ] = dose if it differs, or a comment. Most compounds without a hit are left out; they make up all but 0.37% or so of the library.

SMILES | Rac1 mut GTP | Rab2A wt mod | Rac1 wt modul | HRas wt GTP bind | Rab7 wt GTP bind | Cdc42 wt
CCN(CCn1cccn1)Cc1nc(Cc2cccc(F)c2)no1 | 95 | 97 | 98 | 95 | 98 | 95
CCOC(=O)c1ccc(NC(=O)c2c(NC(=O)CCC(=O)O)sc3c2CCCCC3)cc1 | 89 | 92 | 90 | 93 | 100 | 89
CCOC(=O)COc1ccc(Br)cc1/C=C/c1[nH]c(=O)[nH]c(=O)c1[N+](=O)[O-] | 88 | 92 | 83 | 89 | 100 | 83
O=C(N/N=C/C(Br)=C/c1ccccc1)C1CC1 | 99 | 98 | 100 | 99 | 104 | 100
O=C1N(c2ccccc2)C(c2ccc(Cl)cc2)N2CCCN12 (stereo unspecified) | 95 | 94 | 97 | 95 | 98 | 101
Cc1ccc(N=Nc2c(=O)[nH]n3c(C)cc(C)nc23)cc1 | 95 | 100 | 98 | 97 | 99 | 100
Cc1c(C(=O)NCCCN2CCOCC2)sc2nc(-c3ccc(F)cc3)cn12 | 96 | 100 | 102 | 99 | 98 | 100
CCCc1cc(NCc2ccccn2)n2c(nc3ccccc32)c1C#N | 88 | 83 | 75* | 86 | 93 | 81
N#Cc1c(C(F)(F)F)cc(-c2ccc(Cl)cc2)[nH]c1=O | 78* | 81 | 78* | 81 | 78* | 76*
N#Cc1c(=O)c2nc(NCc3ccccc3)ncc2n2ccccc12 | 90 | 80 | 79* | 83 | 85 | 84
CCCCCOC(=O)C1=C(C)NC(=O)NC1c1ccccc1OCC (stereo unspecified) | 95 | 100 | 96 | 99 | 101 | 94
Cc1cc(C)n(C(=O)CNC(=O)c2ccc3c(c2)OCCO3)n1 | 33* | 32* | 29* | 38* | 20* | 34*
COc1ccccc1NS(=O)(=O)c1ccc(NC(=O)CCNC(=O)c2ccco2)cc1 | 100 | 99 | 103 | 100 | 101 | 100
Clc1ccc(CNc2ccc3nnc(-c4ccccc4)n3n2)cc1 | 97 | 97 | 98 | 97 | 94 | 98
COc1cc(CCNc2ccc3nnc(-c4ccccc4)n3n2)cc(OC)c1OC | 89 | 74* | 73* | 71* | 89 | 73*
Cc1csc(SCC(=O)c2ccc(S(=O)(=O)N3CCOCC3)cc2)n1 | 99 | 100 | 105 | 100 | 96 | 103
Cc1ccc(S(=O)(=O)c2cc3c(=O)n4ccccc4nc3n(C)c2=N)cc1 | 91 | 78* | 93 | 79* | 93 | 82
Cc1cc(NC(=O)c2cccc(C(=O)Nc3cc(C)on3)n2)no1 | 91 | 80 | 88 | 80 | 93 | 79*
Cc1cccc(-c2nnc3n2N=C(c2ccccc2)CS3)c1 | 96 | 94 | 100 | 95 | 92 | 88
Cc1ccc(/C=C(\CCC(=O)O)c2nc3ccccc3s2)cc1[N+](=O)[O-] | 78* | 79* | 83 | 86 | 87 | 83
CC1=Nn2c(nnc2-c2ccco2)SC1 | 99 | 99 | 100 | 99 | 96 | 99
Cc1cc(N/N=C/c2ccc(O)cc2O)nc(-c2ccccc2O)n1 | 89 | 77* | 71* | 79* | 94 | 81
